# Experimental data taken from PubChem BioAssay AID1159580 (chemical genetic matrix, 2015).
# Out of some 5,500 compounds screened, about 2,000 (36%) were called active. About 18% were inconclusive and are not listed. The list shows a part of the results. Values without a mark were called inactive. No stated cut-off is given here; in the data, active means normalized growth mostly below about 0.91 (no sharp cut-off); inconclusive means no clear call, values can overlap the other calls; inactive means mostly above about 0.92.
# Test: chemical genetic growth profiling, strain panel (AID 1159580);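 further: tested at 20 µM; growth read once vehicle control cultures reached saturation at 30 °C; 1 = growth at the plate median or of vehicle wells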
# Conditions: S. cerevisiae deletion strains, growth OD
# [1] = locus YAR019C, strain CDC15, stronger effect = lower value
# [2] = locus YBL105C, strain PKC1, stronger effect = lower value
# [3] = locus YBR135W, strain CKS1, stronger effect = lower value
# [4] = locus YBR136W, strain MEC1, stronger effect = lower value
# [5] = locus YBR160W, strain CDC28, stronger effect = lower value
# [6] = locus YDL017W, strain CDC7, stronger effect = lower value
# [7] = locus YDL028C, strain MPS1, stronger effect = lower value
# [8] = locus YDL101C, strain DUN1, stronger effect = lower value
# [9] = locus YDL108W, strain KIN28, stronger effect = lower value
# [10] = locus YDL132W, strain cdc53, stronger effect = lower value
# [11] = locus YDL214C, strain PRR2, stronger effect = lower value
# [12] = locus YDR052C, strain DBF4, stronger effect = lower value
# [13] = locus YDR054C, strain cdc34, stronger effect = lower value
# [14] = locus YDR226W, strain ADK1, stronger effect = lower value
# [15] = locus YDR477W, strain SNF1, stronger effect = lower value
# [16] = locus YER123W, strain YCK3, stronger effect = lower value
# [17] = locus YER133W, strain GLC7, stronger effect = lower value
# [18] = locus YFL009W, strain cdc4, stronger effect = lower value
# [19] = locus YFL029C, strain CAK1, stronger effect = lower value
# [20] = locus YFR003C, strain YPI1, stronger effect = lower value
# [21] = locus YFR019W, strain FAB1, stronger effect = lower value
# [22] = locus YFR028C, strain CDC14, stronger effect = lower value
# [23] = locus YGR040W, strain KSS1, stronger effect = lower value
# [24] = locus YGR052W, strain FMP48, stronger effect = lower value
# [25] = locus YGR092W, strain DBF2, stronger effect = lower value
# [26] = locus YHR030C, strain SLT2, stronger effect = lower value
# [27] = locus YHR079C, strain IRE1, stronger effect = lower value
# [28] = locus YHR082C, strain KSP1, stronger effect = lower value
# [29] = locus YHR205W, strain SCH9, stronger effect = lower value
# [30] = locus YIL147C, strain SLN1, stronger effect = lower value
# [31] = locus YJL095W, strain BCK1, stronger effect = lower value
# [32] = locus YJL128C, strain PBS2, stronger effect = lower value
# [33] = locus YJL157C, strain FAR1, stronger effect = lower value
# [34] = locus YJR016C, strain ILV3, stronger effect = lower value
# [35] = locus YJR066W, strain TOR1 (second series), stronger effect = lower value
# [36] = locus YJR066W, strain TOR1, stronger effect = lower value
# [37] = locus YKL048C, strain ELM1, stronger effect = lower value
# [38] = locus YKL067W, strain YNK1, stronger effect = lower value
# [39] = locus YKL101W, strain HSL1, stronger effect = lower value
# [40] = locus YKL193C, strain SDS22, stronger effect = lower value
# [41] = locus YKL203C, strain TOR2, stronger effect = lower value
# [42] = locus YLR113W, strain HOG1, stronger effect = lower value
# [43] = locus YLR133W, strain CKI1, stronger effect = lower value
# [44] = locus YLR403W, strain SFP1, stronger effect = lower value
# [45] = locus YML070W, strain DAK1, stronger effect = lower value
# [46] = locus YMR001C, strain CDC5, stronger effect = lower value
# [47] = locus YMR205C, strain PFK2 (second series), stronger effect = lower value
# [48] = locus YMR277W, strain FCP1, stronger effect = lower value
# [49] = locus YNL006W, strain LST8, stronger effect = lower value
# [50] = locus YNL020C, strain ARK1, stronger effect = lower value
# [51] = locus YNL161W, strain CBK1, stronger effect = lower value
# [52] = locus YNL183C, strain NPR1, stronger effect = lower value
# [53] = locus YNL207W, strain RIO2, stronger effect = lower value
# [54] = locus YNL222W, strain SSU72, stronger effect = lower value
# [55] = locus YNL307C, strain MCK1 (second series), stronger effect = lower value
# [56] = locus YOL078W, strain AVO1, stronger effect = lower value
# [57] = locus YOL136C, strain PFK27, stronger effect = lower value
# [58] = locus YOR061W, strain CKA2, stronger effect = lower value
# [59] = locus YOR119C, strain RIO1, stronger effect = lower value
# [60] = locus YOR231W, strain MKK1, stronger effect = lower value
# [61] = locus YOR329C, strain SCD5, stronger effect = lower value
# [62] = locus YPL031C, strain PHO85, stronger effect = lower value
# [63] = locus YPL153C, strain RAD53, stronger effect = lower value
# [64] = locus YPL204W, strain HRR25, stronger effect = lower value
# [65] = locus YPL209C, strain IPL1, stronger effect = lower value
# [66] = locus YPL256C, strain CLN2, stronger effect = lower value
# [67] = locus YPR025C, strain CCL1, stronger effect = lower value
# [68] = locus YPR106W, strain ISR1, stronger effect = lower value
# [69] = locus YPR111W, strain DBF20, stronger effect = lower value
# [70] = strain NNK1, stronger effect = lower value
# [71] = strain TSCII, stronger effect = lower value
structure (smiles),measurement,setting,value
Cn1cc(Br)c(-c2cccc(NS(=O)(=O)c3ccc(Cl)cc3)c2)n1,normalized growth,[1],0.987
same,normalized growth,[2],0.976
same,normalized growth,[3],0.998
same,normalized growth,[4],0.995
same,normalized growth,[5],0.979
same,normalized growth,[6],0.987
same,normalized growth,[7],0.992
same,normalized growth,[8],0.977
same,normalized growth,[9],0.999
same,normalized growth,[10],0.994
same,normalized growth,[11],1
same,normalized growth,[12],0.976
same,normalized growth,[13],0.988
same,normalized growth,[14],0.987
same,normalized growth,[15],0.992
same,normalized growth,[16],0.998
same,normalized growth,[17],1
same,normalized growth,[18],0.989
same,normalized growth,[19],0.993
same,normalized growth,[20],0.994
same,normalized growth,[21],1
same,normalized growth,[22],0.998
same,normalized growth,[23],0.995
same,normalized growth,[24],1.04
same,normalized growth,[25],0.984
same,normalized growth,[26],1.12
same,normalized growth,[27],1.11
same,normalized growth,[28],1.11
same,normalized growth,[29],0.987
same,normalized growth,[30],0.986
same,normalized growth,[31],0.988
same,normalized growth,[32],0.986
same,normalized growth,[33],0.998
same,normalized growth,[34],0.993
same,normalized growth,[35],1.01
same,normalized growth,[36],1.07
same,normalized growth,[37],0.999
same,normalized growth,[38],1.02
same,normalized growth,[39],1
same,normalized growth,[40],0.995
same,normalized growth,[41],1.06
same,normalized growth,[42],0.983
same,normalized growth,[43],1
same,normalized growth,[44],0.999
same,normalized growth,[45],1.01
same,normalized growth,[46],0.985
same,normalized growth,[47],1.01
same,normalized growth,[48],0.998
same,normalized growth,[49],0.999
same,normalized growth,[50],0.997
same,normalized growth,[51],0.981
same,normalized growth,[52],1.06
same,normalized growth,[53],0.987
same,normalized growth,[54],0.995
same,normalized growth,[55],0.98
same,normalized growth,[56],1
same,normalized growth,[57],1
same,normalized growth,[58],1
same,normalized growth,[59],1.06
same,normalized growth,[60],0.982
same,normalized growth,[61],0.986
same,normalized growth,[62],0.989
same,normalized growth,[63],0.994
same,normalized growth,[64],0.997
same,normalized growth,[65],0.992
same,normalized growth,[66],1.13
same,normalized growth,[67],0.981
same,normalized growth,[68],0.99
same,normalized growth,[69],0.985
same,normalized growth,[70],1
same,normalized growth,[71],0.993
O=S(=O)(Nc1c(F)cccc1F)c1ccc(Cl)c(Cl)c1,normalized growth,[1],0.933
same,normalized growth,[2],0.946
same,normalized growth,[3],0.932
same,normalized growth,[4],0.943
same,normalized growth,[5],0.937
same,normalized growth,[6],0.945
same,normalized growth,[7],0.939
same,normalized growth,[8],0.949
same,normalized growth,[9],0.947
same,normalized growth,[10],0.961
same,normalized growth,[11],0.984
same,normalized growth,[12],0.956
same,normalized growth,[13],0.933
same,normalized growth,[14],0.943
same,normalized growth,[15],0.959
same,normalized growth,[16],0.962
same,normalized growth,[17],0.964
same,normalized growth,[18],0.931
same,normalized growth,[19],0.933
same,normalized growth,[20],0.946
same,normalized growth,[21],0.948
same,normalized growth,[22],0.933
same,normalized growth,[23],0.951
same,normalized growth,[24],1.05
same,normalized growth,[25],0.843
same,normalized growth,[26],0.956
same,normalized growth,[27],0.942
same,normalized growth,[28],1
same,normalized growth,[29],0.982
same,normalized growth,[30],0.933
same,normalized growth,[31],0.947
same,normalized growth,[32],0.874
same,normalized growth,[33],0.97
same,normalized growth,[34],0.931
same,normalized growth,[35],0.967
same,normalized growth,[36],1.03
same,normalized growth,[37],0.93
same,normalized growth,[38],0.962
same,normalized growth,[39],0.96
same,normalized growth,[40],0.937
same,normalized growth,[41],1.02
same,normalized growth,[42],0.926
same,normalized growth,[43],0.964
same,normalized growth,[44],0.966
same,normalized growth,[45],0.961
same,normalized growth,[46],0.937
same,normalized growth,[47],0.973
same,normalized growth,[48],0.936
same,normalized growth,[49],0.941
same,normalized growth,[50],0.955
same,normalized growth,[51],0.94
same,normalized growth,[52],0.947
same,normalized growth,[53],0.937
same,normalized growth,[54],0.937
same,normalized growth,[55],0.95
same,normalized growth,[56],0.938
same,normalized growth,[57],0.985
same,normalized growth,[58],0.969
same,normalized growth,[59],1.05
same,normalized growth,[60],0.935
same,normalized growth,[61],0.943
same,normalized growth,[62],0.964
same,normalized growth,[63],0.927
same,normalized growth,[64],0.95
same,normalized growth,[65],0.94
same,normalized growth,[66],0.914
same,normalized growth,[67],0.934
same,normalized growth,[68],0.957
same,normalized growth,[69],0.934
same,normalized growth,[70],0.953
same,normalized growth,[71],0.93
COC(=O)c1cccc(NS(=O)(=O)c2ccc(Cl)c(Cl)c2)c1,normalized growth,[1],0.981
same,normalized growth,[2],0.969
same,normalized growth,[3],0.973
same,normalized growth,[4],0.973
same,normalized growth,[5],0.983
same,normalized growth,[6],0.978
same,normalized growth,[7],0.977
same,normalized growth,[8],0.979
same,normalized growth,[9],0.973
same,normalized growth,[10],0.981
same,normalized growth,[11],0.971
same,normalized growth,[12],0.972
same,normalized growth,[13],0.961
same,normalized growth,[14],0.986
same,normalized growth,[15],0.991
same,normalized growth,[16],0.973
same,normalized growth,[17],0.985
same,normalized growth,[18],0.97
same,normalized growth,[19],0.982
same,normalized growth,[20],0.974
same,normalized growth,[21],0.994
same,normalized growth,[22],0.973
same,normalized growth,[23],1
same,normalized growth,[24],1.01
same,normalized growth,[25],0.948
same,normalized growth,[26],0.852
same,normalized growth,[27],0.923
same,normalized growth,[28],1.08
same,normalized growth,[29],0.904
same,normalized growth,[30],0.975
same,normalized growth,[31],0.896
same,normalized growth,[32],0.902
same,normalized growth,[33],0.98
same,normalized growth,[34],0.981
same,normalized growth,[35],0.98
same,normalized growth,[36],1.06
same,normalized growth,[37],0.949
same,normalized growth,[38],0.972
same,normalized growth,[39],0.962
same,normalized growth,[40],0.974
same,normalized growth,[41],1.05
same,normalized growth,[42],0.861 (active)
same,normalized growth,[43],0.978
same,normalized growth,[44],0.985
same,normalized growth,[45],0.963
same,normalized growth,[46],0.975
same,normalized growth,[47],0.977
same,normalized growth,[48],0.973
same,normalized growth,[49],0.978
same,normalized growth,[50],0.974
same,normalized growth,[51],0.982
same,normalized growth,[52],1.04
same,normalized growth,[53],0.974
same,normalized growth,[54],0.98
same,normalized growth,[55],0.973
same,normalized growth,[56],0.979
same,normalized growth,[57],0.959
same,normalized growth,[58],0.986
same,normalized growth,[59],1.05
same,normalized growth,[60],0.953
same,normalized growth,[61],0.977
same,normalized growth,[62],0.98
same,normalized growth,[63],0.963
same,normalized growth,[64],0.959
same,normalized growth,[65],0.981
same,normalized growth,[66],0.895
same,normalized growth,[67],0.977
same,normalized growth,[68],0.977
same,normalized growth,[69],0.972
same,normalized growth,[70],0.966
same,normalized growth,[71],0.98
